This is a sample that favours compounds with a hit; in the whole collection about 2.4% have one here.
Cruzain Triton = cruzain (T. cruzi) inhibition with detergent | Potency, µM, inactives show max response, negative = inhibition, usual class: inhibitors | hit rate 0.43% among 200,000 | P25779 | purified cruzain, Z-FR-AMC fluorescence, 0.01% Triton;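 further: plate controls were neutral wells for no effect and buffer without enzyme for full effect; nearly all actives have a fitted effect of over 40% in size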
Target sequence (P25779 123-467 limits assumed): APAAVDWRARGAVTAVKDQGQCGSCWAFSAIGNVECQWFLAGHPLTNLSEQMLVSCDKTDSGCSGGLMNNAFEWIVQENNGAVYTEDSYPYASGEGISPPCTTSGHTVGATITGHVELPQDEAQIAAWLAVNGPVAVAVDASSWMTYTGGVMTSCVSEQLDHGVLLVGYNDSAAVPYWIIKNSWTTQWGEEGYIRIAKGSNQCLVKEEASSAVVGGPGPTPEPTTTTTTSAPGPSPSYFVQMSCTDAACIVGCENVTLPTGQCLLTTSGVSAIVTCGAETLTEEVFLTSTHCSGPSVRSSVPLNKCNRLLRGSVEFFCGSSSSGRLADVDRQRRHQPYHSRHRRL
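Cruzain (1.5 nM) preincubated 15 min at RT with compound in 100 mM sodium acetate pH 5.5, 5 mM DTT, 0.01% Triton X-100. Reaction started with 2 uM Z-FR-AMC; AMC fluorescence (ex 360/em 450 nm) change over 60 s gave rate.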
Cruzain inh noDet = blocks cruzain activity in detergent-free assay; P25779; purified cruzain, Z-FR-AMC fluorescence, no detergent; Potency, µM, for the others: max response, negative = inhibition, usual class: inhibitors; hit rate 2.3% among 200,000;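 further: plate controls were enzyme without inhibitor for no effect and buffer without enzyme for full effect; nearly all actives have a fitted effect of over 40% in size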
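Purified cruzain at 1.5 nM, pre-incubated 15 min with compound at room temperature in 100 mM sodium acetate pH 5.5, 5 mM DTT, 0.00005% Triton X-100. Reaction started with 2 uM Z-FR-AMC; AMC fluorescence increase over 60 s gives rate.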
Active calls of the source: *; ? = inconclusive. The call rests on the fitted dose curve; in most records, active means well fitted curve in the direction sought with a large enough effect; inconclusive means small, poorly fitted or top-dose-only effect, or another doubt; inactive means no such curve, though single readings can be large; an effect the other way counts as inactive or inconclusive. Potency means the concentration at half of the fitted maximal effect.

SMILES	Cruzain Triton	Cruzain inh noDet
COc1ccc(C(=O)[C@H](Br)[C@H](Br)C(=O)O)cc1	-10%	-23%
COc1ccc(NC(=O)C2=C(C)Nc3nc(SCc4ccccc4C)nn3C2c2ccc(Br)cc2)cc1 (stereo unspecified)	-1%	-10%
C=CCN(CC=C)S(=O)(=O)c1ccc(NC(=S)NC(=O)/C=C/c2cccc3ccccc23)cc1	3%	4µM*
Cc1ccc(S(=O)(=O)N[C@H](CO)C(=O)O)cc1	2%	4%
COc1cccc(CN2CC(O)=C(c3nc(-c4ccc(Cl)cc4)cs3)C2=N)c1	-10%	13µM*
CCc1ccc(C2=C/C(=C/c3cccnc3)C(=O)O2)cc1	-10%	3%
O=C(Nc1ccc(OCc2cc(=O)n3ccccc3n2)cc1)c1ccccc1Cl	4%	7%
CCc1ccccc1NC(=O)Cn1nc(C)c2nn(-c3ccc(Cl)cc3)c(C)c2c1=O	4%	3%
COc1cc(OC)c2c(-c3cccc(-c4ccc(N(C)C)cc4)c3)cc(=O)oc2c1	3%	32µM*
CCN(CC)CCNC(=O)c1cc2c(=O)n(C)c3ccccc3c2n1C	-17%	1%
CC(C)OC(=O)c1c(NC(=O)c2cnn3c2NC(c2ccccc2)CC3C(F)(F)F)sc2c1CCCC2 (stereo unspecified)	3%	?
COc1cccc(-c2cc(C(=O)Nc3nc4ccccc4s3)c3ccccc3n2)c1	-1%	13µM*
CCOc1ccc(OCC)c(NC(=O)c2cc(S(=O)(=O)N3CCc4ccccc43)cn2C)c1	-6%	-12%
Nc1ccc2c(c1)C(=O)c1ccccc1C2=O	1%	-19%
COC(=O)c1ccc(NC(=O)CSc2nnc(COc3ccc4c(c3)CCCC4)o2)cc1	5%	10µM*
Cc1cc(C(=O)NC2=NCCS2)cs1	-2%	-4%
COc1ccc(NC(=O)c2ccc3c(=O)n(Cc4ccco4)c(=S)[nH]c3c2)c(OC)c1	-3%	?
CCn1nc(-c2cccs2)nc2c(=O)n(C)c(=O)nc1-2	2.2µM*	2µM*
CCOC(=O)c1c(NC(=O)C2=C(C)NC(=S)NC2c2ccc(F)cc2)sc(C)c1C (stereo unspecified)	-6%	16µM*
Cc1cc(NC(=O)CCSc2nc(-c3ccco3)cc(C(F)(F)F)n2)no1	4%	8%
N=C(N)SCc1ccc(Cl)c2ccccc12 (tested in a mixture with another compound)	1%	-4%
CCOc1ccc(S(=O)(=O)N2CCN(c3cc(Cl)ccc3Cl)CC2)c2ccccc12	-2%	10µM*
COc1ccc(-c2csc(N3C(=N)SCC3=O)n2)cc1	3%	?
CN(C(=O)COC(=O)CNC(=O)c1sc2ccccc2c1Cl)c1ccccc1	8.9µM*	7.9µM*
COc1ccc(C2C(=O)N(C3CCCCC3)CC(=O)N2CCc2ccc(C)cc2)cc1OC (stereo unspecified)	1%	15%
SMILES	Cruzain Triton	Cruzain inh noDet
N#Cc1c(Cl)nc(Cl)c2c1CCN(Cc1ccccc1)C2	-9%	-22%
COc1ccc2c(c1)-c1nc(NC(=O)c3ccc(C)cc3)sc1CC2	-4%	?
O=C(CC1C(=O)N(c2ccccc2)C(=O)N1Cc1ccc(F)cc1)Nc1cccc(F)c1 (stereo unspecified)	-5%	-12%
Cc1ccc(C)c(CN2C(=O)c3ccccc3S(=O)(=O)c3ccc(C(=O)NCCc4ccc(Cl)cc4)cc32)c1	5%	10µM*
Cc1ccc(-c2nc3c4ccccc4n(CC(=O)N4CCN(c5ccc(F)cc5)CC4)c(=O)n3n2)cc1	1%	4%
CCCn1cnc2c(SCC(=O)O)nc(N)nc21	4%	13%
COc1cccc(C(=O)Oc2cc3c4c(c2)C(C)=CC(C)(C)N4C(=O)C3=O)c1	-4%	14%
COC(=O)c1ccccc1NC(=S)N(Cc1ccc2c(c1)OCO2)Cc1cc2cc(OC)ccc2[nH]c1=O	-10%	10µM*
Cc1ccc(-n2ncc3c(NCCC4=CCCCC4)ncnc32)cc1	1%	-17%
CCC(CC)c1nn2c(=O)cc(COc3ccc(NC(=O)c4ccccc4C)cc3)nc2s1	0%	5%
CCN(CCCNC(=O)c1cc2cc3ccc(OC)cc3nc2s1)c1cccc(C)c1	-11%	?
COc1ccccc1N1CCN(C(=O)c2ccc(Nc3nc4ccccc4n4nnnc34)cc2)CC1	0%	-7%
N#CSCSC#N	-27%	-15%
Cn1c(C[C@@H](O)c2nc3ccccc3n2C)nc2ccccc21	2%	15%
Cc1[nH]c2ccccc2c1C(=O)CSc1nc2cc(S(=O)(=O)N3CCCCC3)ccc2o1	1%	25µM*
Cc1cc(/C=C2/C(=O)NN(c3ccccc3)C2=O)c(C)n1-c1cccc(O)c1	-14%	25µM*
O=C(O)[C@@H](c1ccccc1)N1Cc2ccccc2C1=O	-27%	16µM*
Cc1ccc2c(c1)c1nnc(SCC(=O)N3CCN(c4ccc(F)cc4)CC3)nc1n2CC(=O)O	28µM*	7%
Cc1ccc(CCNC(=O)CCSCc2ccccc2F)cc1	1%	-11%
O=[N+]([O-])c1cc2c(cc1/C=N/Nc1nc(N3CCCC3)nc(N3CCCC3)n1)OCO2	-12%	14%
Cc1ccc(Cn2c(SCc3ccc(C(=O)N4CCCCC4)cc3)nc3ccncc32)cc1	-13%	-3%
CCn1c(C)c(/C=N/Nc2nc3ccccc3s2)c2ccccc21	-1%	13µM*
COc1ccc(Nc2cc(C(=O)NCc3ccco3)c3ccccc3n2)cc1	-7%	13µM*
C[C@H](Br)C(=O)c1ccc2cc(Br)c3ccccc3c2c1	-8%	10%
O=[As](O)(O)c1ccc(N=Nc2ccc([As](=O)(O)O)cc2)cc1	-2%	2%
SMILES	Cruzain Triton	Cruzain inh noDet
CCOc1ccccc1NC(=O)N1CCc2c(sc(C)c2CC)C1c1ccccc1 (stereo unspecified)	-2%	?
CCc1ccc(N2C(=O)CS(=O)(=O)C23C(=O)N(Cc2ccccc2F)c2ccccc23)cc1 (stereo unspecified)	-5%	3.2µM*
CCOC(=O)c1c(C)[nH]c(C(=O)COC(=O)CNC(=O)C2CCCCC2)c1C	?	7.9µM*
COc1ccccc1N=Nc1nc(-c2ccccc2)c(-c2ccccc2)[nH]1	-5%	-23%
Nc1nnc(SCC(=O)NCCOc2ccccc2)s1	28µM*	?
Cc1ccc(S(=O)(=O)c2cc3c(=O)n4cc(C)ccc4nc3n(CC3CCCO3)c2=N)cc1 (stereo unspecified)	4%	16%
CCOC(=O)c1cc(-c2ccccc2)sc1NC(=O)C(C)(C)C	1%	-4%
NC(=O)[C@@H]1CCCN1Cc1ccc2c(c1)OCO2	6%	0%
CC(=O)/C(=C\c1ccccc1F)C(=O)c1ccccc1	-2%	?
C=CCn1c(=O)c2ccc(C(=O)NCc3ccccc3)cc2n(Cc2ccccc2Cl)c1=O	2%	25µM*
O=C(c1ccc(Nc2nc3ccccc3n3nnnc23)cc1)N1CCN(c2ccc(F)cc2)CC1	-4%	-7%
COc1ccc(/C=C2\CCCC3C2=NN(C(=O)COC(=O)CNC(=O)c2ccccc2)C3c2ccc(OC)cc2)cc1 (stereo unspecified)	-26%	16µM*
Nc1cc(Cl)c([N+](=O)[O-])cc1O	-3%	-3%
COc1cccc(OCCn2cc(/C=N/NC(=O)c3ccncc3)c3ccccc32)c1	-11%	?
